The results in this text go back to PubChem BioAssay (Tox21).

For test [1], the target named is Acetylcholinesterase (Homo sapiens) (UniProt P22303). As to the kind of experiment: Acetylcholinesterase (AChE) small molecule antagonists: enzyme-based qHTS assay (AID 1347397; calls by dose curve; further: nearly all actives have a fitted effect of over 55% in size). As to conditions: Potency: AChE enzyme activity inhibition. Put shortly: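 rhAChE 50 mU/mL (dispensed) + cpd or DMSO, 30 min RT; add DTNB/acetylthiocholine cocktail, 10 min RT; colorimetric thiocholine readout. qHTS, 1536-well format.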
Sequence of Acetylcholinesterase (Homo sapiens) (P22303 whole entry, looked up): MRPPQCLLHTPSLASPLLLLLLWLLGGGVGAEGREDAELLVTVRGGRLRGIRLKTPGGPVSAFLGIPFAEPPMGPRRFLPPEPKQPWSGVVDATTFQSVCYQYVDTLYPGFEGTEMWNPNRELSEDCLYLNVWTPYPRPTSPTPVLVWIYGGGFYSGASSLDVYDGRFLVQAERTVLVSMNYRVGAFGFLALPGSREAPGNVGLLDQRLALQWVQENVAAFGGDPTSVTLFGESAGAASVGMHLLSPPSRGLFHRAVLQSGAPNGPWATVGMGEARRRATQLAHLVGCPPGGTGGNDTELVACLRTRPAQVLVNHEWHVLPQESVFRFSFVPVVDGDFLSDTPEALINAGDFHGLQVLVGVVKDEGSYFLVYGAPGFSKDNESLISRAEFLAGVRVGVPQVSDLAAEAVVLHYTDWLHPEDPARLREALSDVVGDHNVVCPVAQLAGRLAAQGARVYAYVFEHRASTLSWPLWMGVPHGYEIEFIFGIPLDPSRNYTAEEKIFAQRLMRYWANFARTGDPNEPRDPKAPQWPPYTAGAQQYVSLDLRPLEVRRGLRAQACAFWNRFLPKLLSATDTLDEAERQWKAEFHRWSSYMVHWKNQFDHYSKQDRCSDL
In general terms: Quantitative high-throughput screening tests each substance at several concentrations.

For test [2] the target is unchanged. The test can be described thus: Acetylcholinesterase (AChE) small molecule antagonists: fluorescence cell-based qHTS assay (AID 1347398; calls by dose curve; further: nearly all actives have a fitted effect of over 50% in size). Conditions: Potency: AChE activity. In outline:
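Read-out is Thiolite Green fluorescence at Ex/Em = 490/520 nm, formed by reaction with thiocholine released when cellular AChE in SH-SY5Y cells hydrolyzes acetylthiocholine. Compounds were preincubated 30 min at 37 C before substrate.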

Test [3] shares this target. As to the kind of experiment: Acetylcholinesterase (AChE) small molecule antagonists: enzyme-based qHTS assay with human liver microsomes (AID 1347399; calls by dose curve; further: nearly all actives have a fitted effect of over 60% in size). As to conditions: Potency: qHTS inhibition. Put shortly:
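Recombinant human AChE (50 mU/mL in the enzyme mix) and human liver microsomes (0.25 mg/mL final) were preincubated with compound and NADPH (0.25 mg/mL final) for 30 min at 37 C. Acetylthiocholine/DTNB was then added; thiocholine was read colorimetrically after 10 min at room temperature.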

Test [4] addresses Cytochrome P450 2D6 (Homo sapiens) (UniProt P10635). The test can be described thus: Cytochrome P450 Family 2 Subfamily D Member 6 (CYP2D6) small molecule antagonists: luciferase reporter qHTS assay (AID 1671196). Further: nearly all actives have a fitted effect of over 50% in size. In outline: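 CYP2D6 enzyme–substrate mix was held with compound for 10 min at room temperature, then NADPH regeneration solution was added and the reaction ran 1 h at room temperature. Luciferin product was detected by luminescence after 20 min with detection reagent.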
In general terms: Reporter assays use an easily measured gene product as a stand-in for the process of interest.

The target in test [5] is Cytochrome P450 2C19 (Homo sapiens) (UniProt P33261). As to the kind of experiment: Cytochrome P450 Family 2 Subfamily C Member 19 (CYP2C19) small molecule antagonists: luciferase reporter qHTS assay (AID 1671197). Further: nearly all actives have a fitted effect of over 65% in size. In outline: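 Luminescent readout of CYP2C19 activity: luciferin product detected 20 min after adding detection reagent. Before that, compound and enzyme-substrate mix preincubated 10 min at room temperature; NADPH-regenerating system started a 1 h, 37C reaction. Ketoconazole as positive control.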
Sequence of Cytochrome P450 2C19 (Homo sapiens) (P33261 whole entry, looked up): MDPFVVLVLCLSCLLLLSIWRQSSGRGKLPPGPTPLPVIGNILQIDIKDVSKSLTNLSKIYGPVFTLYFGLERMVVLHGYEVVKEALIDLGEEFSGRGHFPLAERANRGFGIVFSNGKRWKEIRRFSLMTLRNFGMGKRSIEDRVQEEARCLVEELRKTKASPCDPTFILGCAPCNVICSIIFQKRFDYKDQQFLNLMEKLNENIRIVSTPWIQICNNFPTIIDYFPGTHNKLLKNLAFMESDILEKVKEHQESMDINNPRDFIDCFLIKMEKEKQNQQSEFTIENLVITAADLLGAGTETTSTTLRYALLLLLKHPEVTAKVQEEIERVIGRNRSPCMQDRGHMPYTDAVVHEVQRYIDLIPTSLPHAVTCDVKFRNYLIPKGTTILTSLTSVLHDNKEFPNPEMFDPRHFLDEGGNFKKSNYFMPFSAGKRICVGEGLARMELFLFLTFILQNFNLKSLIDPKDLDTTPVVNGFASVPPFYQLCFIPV

Test [6] has as its target Cytochrome P450 2C9 (Homo sapiens) (UniProt P11712). As to the kind of experiment: Cytochrome P450 Family 2 Subfamily C Member 9 (CYP2C9) small molecule antagonists: luciferase reporter qHTS assay (AID 1671198). Further: nearly all actives have a fitted effect of over 50% in size. Put shortly: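 Enzyme-substrate mix preincubated with compound 10 min at room temperature; reaction started with NADPH regeneration solution, 1 h 37C. Luminescent luciferin product read after 20 min detection reagent.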

For test [7], the target named is Cytochrome P450 1A2 (Homo sapiens) (UniProt P05177). As to the kind of experiment: Cytochrome P450 Family 1 Subfamily A Member 2 (CYP1A2) small molecule antagonists: luciferase reporter qHTS assay (AID 1671199). Further: nearly all actives have a fitted effect of over 50% in size. Put shortly:
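Human CYP1A2 activity measured with a P450-Glo proluciferin substrate; compounds in DMSO preincubated 10 min at room temperature with enzyme-substrate mix, then NADPH regeneration system added for 1 h. Luciferin detection reagent, 20 min, luminescence read.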

Test [8] has as its target Voltage-gated inwardly rectifying potassium channel KCNH2 (Homo sapiens) (UniProt Q12809). As to the kind of experiment: Human Ether-a-go-go-Related Gene (hERG) channel small molecule antagonists: fluorescence cell-based qHTS assay (AID 1671200). Further: nearly all actives have a fitted effect of over 50% in size. In outline: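 Fluorescence at 540 nm emission (480 nm excitation) was recorded kinetically for 2 min at 1-second intervals once the thallium-containing stimulus reached cells previously loaded with FluxOR II dye.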
On the technique in general: The hERG channel carries a current that helps repolarise heart muscle cells.

The target in test [9] is Cytochrome P450 3A4 (Homo sapiens) (UniProt P08684). The test can be described thus: Cytochrome P450 Family 3 Subfamily A Member 4 (CYP3A4) small molecule antagonists: luciferase reporter qHTS assay (AID 1671201). Further: nearly all actives have a fitted effect of over 50% in size. In outline: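 qHTS, 1536-well. CYP3A4 + proluciferin substrate, cpd 10 min RT → NADPH regen 1 h RT → detection reagent 20 min → luminescence (RLU). Ketoconazole positive control.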
Sequence of Cytochrome P450 3A4 (Homo sapiens) (P08684 whole entry, looked up): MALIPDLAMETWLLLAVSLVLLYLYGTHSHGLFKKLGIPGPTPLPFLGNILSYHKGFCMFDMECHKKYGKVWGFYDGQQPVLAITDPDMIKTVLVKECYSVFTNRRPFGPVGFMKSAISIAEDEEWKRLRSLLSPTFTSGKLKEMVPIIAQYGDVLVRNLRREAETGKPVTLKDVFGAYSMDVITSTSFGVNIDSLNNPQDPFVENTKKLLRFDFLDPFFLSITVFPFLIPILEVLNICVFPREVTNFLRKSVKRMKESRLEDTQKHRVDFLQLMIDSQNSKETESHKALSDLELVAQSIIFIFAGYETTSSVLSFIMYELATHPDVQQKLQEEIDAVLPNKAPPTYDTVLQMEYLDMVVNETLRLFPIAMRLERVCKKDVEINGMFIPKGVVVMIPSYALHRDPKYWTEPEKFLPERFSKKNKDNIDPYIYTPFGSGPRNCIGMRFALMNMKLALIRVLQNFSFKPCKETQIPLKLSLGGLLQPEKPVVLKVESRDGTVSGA

The structures appear in SMILES notation. Values without a mark were called inactive. Records with an inconclusive call do not appear. Activity calls are given as the source filed them. Unless noted, the call rests on the fitted dose curve; in most records, active means well fitted curve in the direction sought with a large enough effect in the repeat runs; inconclusive means weak or mixed curves; inactive means no such curve, though single readings can be large; an effect the other way counts as inactive or inconclusive.
Potency means the concentration at half of the fitted maximal effect.

Sequence of Cytochrome P450 2C9 (Homo sapiens) (P11712 whole entry, looked up): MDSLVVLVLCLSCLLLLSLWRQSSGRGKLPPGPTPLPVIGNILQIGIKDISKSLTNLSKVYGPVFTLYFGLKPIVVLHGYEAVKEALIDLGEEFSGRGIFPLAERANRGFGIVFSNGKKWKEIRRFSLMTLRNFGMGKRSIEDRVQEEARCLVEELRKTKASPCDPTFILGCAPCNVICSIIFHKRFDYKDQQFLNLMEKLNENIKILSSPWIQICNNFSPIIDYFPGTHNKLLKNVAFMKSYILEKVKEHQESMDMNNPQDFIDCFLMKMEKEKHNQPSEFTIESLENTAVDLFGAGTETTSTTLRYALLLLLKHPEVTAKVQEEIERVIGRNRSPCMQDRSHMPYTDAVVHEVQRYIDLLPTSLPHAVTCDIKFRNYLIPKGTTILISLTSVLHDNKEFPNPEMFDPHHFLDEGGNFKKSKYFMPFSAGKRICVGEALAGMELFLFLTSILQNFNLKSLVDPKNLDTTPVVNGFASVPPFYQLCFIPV
Sequence of Cytochrome P450 2D6 (Homo sapiens) (P10635 whole entry, looked up): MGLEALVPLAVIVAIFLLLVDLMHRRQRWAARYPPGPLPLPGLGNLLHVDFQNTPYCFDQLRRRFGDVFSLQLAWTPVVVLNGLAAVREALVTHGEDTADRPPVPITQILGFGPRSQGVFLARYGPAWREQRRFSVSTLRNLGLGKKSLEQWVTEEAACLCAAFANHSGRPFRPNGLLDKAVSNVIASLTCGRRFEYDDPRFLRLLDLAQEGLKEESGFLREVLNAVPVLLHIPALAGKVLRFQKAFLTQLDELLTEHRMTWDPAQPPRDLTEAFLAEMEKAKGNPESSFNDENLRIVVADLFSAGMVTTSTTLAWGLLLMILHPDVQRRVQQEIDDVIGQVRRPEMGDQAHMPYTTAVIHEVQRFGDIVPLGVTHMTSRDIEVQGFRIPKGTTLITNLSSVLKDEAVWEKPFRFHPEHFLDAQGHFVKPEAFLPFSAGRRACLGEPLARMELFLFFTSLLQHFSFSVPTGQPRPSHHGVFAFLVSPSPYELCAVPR
Sequence of Voltage-gated inwardly rectifying potassium channel KCNH2 (Homo sapiens) (Q12809 whole entry, looked up): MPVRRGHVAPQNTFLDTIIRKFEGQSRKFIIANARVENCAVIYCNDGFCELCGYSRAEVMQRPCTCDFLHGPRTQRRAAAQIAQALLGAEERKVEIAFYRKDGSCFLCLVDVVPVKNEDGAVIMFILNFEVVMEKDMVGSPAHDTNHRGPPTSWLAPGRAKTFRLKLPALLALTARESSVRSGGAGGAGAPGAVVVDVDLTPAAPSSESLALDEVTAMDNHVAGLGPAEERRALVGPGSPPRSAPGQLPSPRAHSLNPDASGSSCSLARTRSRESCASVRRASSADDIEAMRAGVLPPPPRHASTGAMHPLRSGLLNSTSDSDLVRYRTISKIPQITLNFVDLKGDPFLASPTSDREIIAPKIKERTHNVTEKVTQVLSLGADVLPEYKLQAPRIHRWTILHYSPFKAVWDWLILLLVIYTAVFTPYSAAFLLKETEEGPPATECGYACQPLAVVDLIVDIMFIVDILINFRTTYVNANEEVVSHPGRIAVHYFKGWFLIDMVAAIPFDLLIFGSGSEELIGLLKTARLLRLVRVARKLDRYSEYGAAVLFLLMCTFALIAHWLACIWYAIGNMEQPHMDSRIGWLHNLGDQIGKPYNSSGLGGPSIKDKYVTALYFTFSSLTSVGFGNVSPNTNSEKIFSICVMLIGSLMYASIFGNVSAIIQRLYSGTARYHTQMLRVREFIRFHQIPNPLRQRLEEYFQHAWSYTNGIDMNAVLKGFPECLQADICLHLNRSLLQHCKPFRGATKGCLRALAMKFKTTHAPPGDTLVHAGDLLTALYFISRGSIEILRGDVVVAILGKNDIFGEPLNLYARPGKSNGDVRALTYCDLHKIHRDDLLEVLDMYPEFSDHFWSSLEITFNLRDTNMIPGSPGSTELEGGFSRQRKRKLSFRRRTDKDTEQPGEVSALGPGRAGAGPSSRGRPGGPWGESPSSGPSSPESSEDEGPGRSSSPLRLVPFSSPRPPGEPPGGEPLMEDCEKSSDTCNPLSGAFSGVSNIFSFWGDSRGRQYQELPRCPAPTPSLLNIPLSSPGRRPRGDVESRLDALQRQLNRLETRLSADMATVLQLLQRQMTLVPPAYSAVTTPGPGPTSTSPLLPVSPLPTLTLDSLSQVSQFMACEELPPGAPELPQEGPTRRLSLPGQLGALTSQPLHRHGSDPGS
Sequence of Cytochrome P450 1A2 (Homo sapiens) (P05177 whole entry, looked up): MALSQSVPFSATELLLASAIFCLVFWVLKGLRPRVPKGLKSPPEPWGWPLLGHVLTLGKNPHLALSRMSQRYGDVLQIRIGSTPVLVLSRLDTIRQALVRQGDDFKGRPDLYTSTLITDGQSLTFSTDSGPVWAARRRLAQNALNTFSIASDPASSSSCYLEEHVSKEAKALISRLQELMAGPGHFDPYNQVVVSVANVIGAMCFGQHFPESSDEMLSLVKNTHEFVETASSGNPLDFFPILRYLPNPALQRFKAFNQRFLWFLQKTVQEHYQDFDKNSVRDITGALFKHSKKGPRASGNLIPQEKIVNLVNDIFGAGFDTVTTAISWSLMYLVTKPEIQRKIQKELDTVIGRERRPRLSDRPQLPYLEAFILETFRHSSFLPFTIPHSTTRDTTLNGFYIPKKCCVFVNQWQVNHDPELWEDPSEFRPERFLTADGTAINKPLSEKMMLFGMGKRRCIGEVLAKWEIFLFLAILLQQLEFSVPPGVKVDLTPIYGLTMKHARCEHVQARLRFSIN

Take `Cc1nc(N)nc(N)n1`: the Potency entry in test [1], in test [2], in test [3], in [4], in [5] and in [6] was “inactive” each time. Also, the Potency entry in [7], in test [8] and in test [9] was “inactive” each time.
On to `CCCSP(=O)(OCC)Oc1ccc(Br)cc1Cl` (configuration not stated), for which the Potency in [1] is 3.87 µM (active); in test [2], 0.866 µM (active); in test [3] it was 2.74 µM (active); in test [4], 15.4 µM (active); in test [5], 3.45 µM (active); in [6], 10.9 µM (active). Moreover, in test [7], the Potency was 4.34 µM (active). In addition, in [9], the Potency result was “inactive”.
Consider `Cc1cccc(C#N)c1`, for which the Potency entry in test [1], in test [2], in [3], in test [4], in test [5] and in test [6] was “inactive” throughout. Moreover, in test [9], the Potency entry is “inactive”.
Regarding `ClCCCN1CCN(c2cccc(Cl)c2)CC1`, the Potency result in test [1], in [2], in test [3] and in [9] was “inactive” throughout. In addition, the Potency in [4] is 0.977 µM (active); in test [5], 8.71 µM (active); in test [7] it was 15.5 µM (active); in test [8], 10.7 µM (active).
Regarding `c1ccc(N2CCNCC2)cc1`, the Potency entry in [1], in test [2], in test [3], in [4], in [5] and in test [6] was “inactive” throughout. Besides, the Potency entry in test [8] and in test [9] was “inactive” each time.
Regarding `CNNC`, the Potency result in test [1], in test [2], in [3], in test [5], in test [6] and in test [8] was “inactive” each time. Besides, the Potency in [4] is 65.4 µM (active).
With `O=C1CN2CCOC2(c2ccccc2Cl)c2cc(Cl)ccc2N1` (configuration not stated), the Potency result in test [1], in test [2], in [3], in test [7] and in [8] was “inactive” in each case. The Potency in [4] is 8.71 µM (active); in test [5], 6.17 µM (active).
As to `O=C(CCCN1CCC(n2c(=O)[nH]c3ccccc32)CC1)c1ccc(F)cc1`, the Potency result in test [1], in test [2], in [3], in test [5], in [7] and in test [9] was “inactive” each time. Further, the Potency in test [4] was 8.71 µM (active); in [8] it was 1.51 µM (active).
`C[C@]12CC[C@H]3[C@@H](CCC4=CC(=O)CC[C@@]43C)[C@@H]1CC[C@@H]2C(=O)O`: the Potency entry in [1], in test [2], in test [3], in [4], in [5] and in test [7] was “inactive” each time. The Potency entry in test [9] is “inactive”.
Consider `CSc1ccc(C(=O)C(C)(C)N2CCOCC2)cc1`, for which the Potency result in [1], in test [2] and in test [3] was “inactive” each time. In addition, the Potency in test [4] is 2.52 µM (active); in [5], 1.12 µM (active); in [6] it was 20 µM (active); in test [9], 2 µM (active).
Regarding `Nc1cnn(-c2ccccc2)c(=O)c1Cl`, the Potency result in test [1], in [2], in [3], in [4], in test [5] and in [7] was “inactive” throughout. The Potency entry in [8] and in test [9] was “inactive” in each case.
Regarding `N#CC(O)c1ccccc1` (configuration not stated), the Potency result in test [1], in test [2], in [3], in [5], in test [6] and in test [8] was “inactive” throughout. In addition, in [9], the Potency entry is “inactive”. Besides, in [4], the Potency was 35.5 µM (active).
With `Cc1cc(C)nc(Nc2ccccc2)n1`, the Potency result in test [1], in [2], in test [3], in [4], in test [8] and in test [9] was “inactive” each time. Further, the Potency in test [5] was 79.6 µM (active); in [7], 6.33 µM (active).
With `Nc1ccccc1Cl`, the Potency entry in test [1], in test [2], in test [3], in test [5], in test [6] and in [8] was “inactive” in each case. In addition, in test [9], the Potency result was “inactive”. The Potency in [4] was 6.87 µM (active).
For the compound `O=C(Oc1ccc(Br)cc1)N1CCN2CCC1CC2`, the Potency entry in test [1], in [2], in test [3], in test [4], in [5] and in test [6] was “inactive” throughout. Further, the Potency entry in [7] and in [9] was “inactive” each time.
Take `COC(C)(C)C`: the Potency entry in test [1], in test [2], in [3], in test [4], in test [5] and in test [6] was “inactive” in each case. Besides, in test [9], the Potency result is “inactive”.
With `Oc1c(Cl)cccc1Cl`, the Potency entry in test [1], in test [2], in test [3], in [4], in test [5] and in [6] was “inactive” throughout. The Potency entry in test [8] and in test [9] was “inactive” in each case.
On to `CNC(=O)Oc1c(C(C)(C)C)cc(C)cc1C(C)(C)C`, for which the Potency entry in [1], in [2], in test [3], in test [4] and in test [7] was “inactive” throughout. In addition, the results for the Potency in test [5], in test [6] and in test [9] were 2.83 µM (active), 6.33 µM (active) and 2.83 µM (active), respectively.
With `C1CCC(C2CCCCC2)CC1`, the Potency entry in test [1], in [2], in test [3], in [4], in [5] and in test [6] was “inactive” throughout. Also, the Potency result in test [8] and in test [9] was “inactive” in each case.
Take `C[N+](=O)[O-]`: the Potency result in test [1], in test [2], in test [3], in test [4], in [5] and in test [6] was “inactive” in each case. The Potency result in test [8] and in test [9] was “inactive” throughout.
`CC1(C)CON(Cc2ccccc2Cl)C1=O`: the Potency result in test [1], in [2], in [3], in [4] and in test [9] was “inactive” in each case. Moreover, the values for the Potency in test [5] and in test [7] were 10 µM (active) and 31.7 µM (active), respectively.
With `OC(c1ccccc1)(c1ccccc1)C1CCNCC1`, the Potency result in [1], in [2], in test [3], in test [6] and in [9] was “inactive” each time. In addition, the results for the Potency in test [4] and in test [5] were 12.3 µM (active) and 4.36 µM (active), respectively.
Consider `N#Cc1c(Cl)cccc1Cl`, for which the Potency result in [1], in test [2], in test [3], in [4], in test [5] and in test [6] was “inactive” in each case. The Potency entry in test [8] and in test [9] was “inactive” each time.
Turning to `CCC1(c2ccccc2)C(=O)NC(=O)NC1=O`, the Potency result in [1], in test [2], in test [3], in test [5], in test [6] and in test [8] was “inactive” each time. Besides, in [9], the Potency entry is “inactive”. Moreover, in [4], the Potency was 11.5 µM (active).
Regarding `CCCCN(CCCCO)N=O`, the Potency result in test [1], in test [2], in [3], in test [4], in test [5] and in [7] was “inactive” throughout.
For `COc1cc(OC)nc(NC(=O)NS(=O)(=O)c2ncccc2C(=O)N(C)C)n1`, the Potency entry in test [1], in [2], in test [3], in test [4], in test [5] and in test [6] was “inactive” throughout. Also, the Potency result in test [8] and in test [9] was “inactive” throughout.
Regarding `CCCCOC(=O)c1ccccc1N`, the Potency result in test [1], in test [2], in test [3], in [4], in test [8] and in test [9] was “inactive” each time. The Potency in [5] was 28.4 µM (active); in test [7], 8.99 µM (active).
